# Sampled rows, rich in hits. Any-hit rate of the full collection: about 3.2%.
# MEKK2 WT-MEK5 – modulators of MEK5 binding to wildtype MEKK2, primary screen, biochemical, multiplex bead flow cytometry, Alexa488-MEK5; binding response (% of control), % at 10 µM; AID 1531, 2009; 290,000 tested, 1.1% active; Alexa488-MEK5 binding to MEKK2 WT; actives lie on both sides; Mitogen-activated protein kinase kinase kinase 2 (Homo sapiens), Q9Y2U5; in the data active means binding response below about 67% or above about 130%
# SKN-1 inh – suppressors of acrylamide-induced Pgst-4::GFP reporter in worms, primary screen, SKN-1 inhibitor project, whole organism, uHTS, GFP/RFP fluorescence ratio, strain VP596 | inhibition, % at 21.8 µM | C. elegans VP596 Pgst-4::GFP/RFP ratio, 24 h | 360,000 tested, 0.49% active;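 active means interference check ratio from 0.5 to 1.5 plus GFP to RFP signal ratio inhibition reaching or exceeding a fixed threshold, cut at about 30% in these data, passing the limit was not always enough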
# MEKK3 PB1 HTS – modulators of MEKK3-MEK5 PB1 binding, primary screen, biochemical, wildtype MEKK3, multiplex bead flow cytometry, Alexa488-MEK5; Mitogen-activated protein kinase kinase kinase 3 (Homo sapiens), Q99759; bead-based flow cytometry, Alexa488-MEK5 binding to MEKK3; actives lie on both sides; 0 = blocked by unlabeled MEK5, 100 = vehicle; binding response (% of control), % at 10 µM; 290,000 tested, 1.4% active; AID 1529, 2009;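 active means binding response more than 3 SD above or below the average of its plate-row segment, actives on both sides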;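 further: Alexa488 bead fluorescence after subtracting the streptavidin-only scavenger bead signal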
# MEKK2mut PB1 HTS – MEK5 binding signal on mutant MEKK2 PB1, primary screen, biochemical, multiplex bead flow cytometry, Alexa488-MEK5; percent response, % at 10 µM; Alexa488-MEK5 binding to MEKK2 mutant; 290,000 tested, 0.35% active; in the data active means percent response above about 24%, passing the limit was not always enough
# NRP1-CendR mod – modulators of CendR peptide binding to NRP-1, primary screen, biochemical, fluorescence polarization, uHTS. Neuropilin-1 (Homo sapiens), O14786. FAM-RPARPAR peptide binding to NRP-1. inhibition, % at 25 µM. 360,000 tested, 0.85% active;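 active means inhibition or corrected inhibition above about 18%, plus a signal ratio from 0.5 to 1.5, limit read from the data, passing the limit was not always enough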
# Target sequence (O14786 whole entry, looked up): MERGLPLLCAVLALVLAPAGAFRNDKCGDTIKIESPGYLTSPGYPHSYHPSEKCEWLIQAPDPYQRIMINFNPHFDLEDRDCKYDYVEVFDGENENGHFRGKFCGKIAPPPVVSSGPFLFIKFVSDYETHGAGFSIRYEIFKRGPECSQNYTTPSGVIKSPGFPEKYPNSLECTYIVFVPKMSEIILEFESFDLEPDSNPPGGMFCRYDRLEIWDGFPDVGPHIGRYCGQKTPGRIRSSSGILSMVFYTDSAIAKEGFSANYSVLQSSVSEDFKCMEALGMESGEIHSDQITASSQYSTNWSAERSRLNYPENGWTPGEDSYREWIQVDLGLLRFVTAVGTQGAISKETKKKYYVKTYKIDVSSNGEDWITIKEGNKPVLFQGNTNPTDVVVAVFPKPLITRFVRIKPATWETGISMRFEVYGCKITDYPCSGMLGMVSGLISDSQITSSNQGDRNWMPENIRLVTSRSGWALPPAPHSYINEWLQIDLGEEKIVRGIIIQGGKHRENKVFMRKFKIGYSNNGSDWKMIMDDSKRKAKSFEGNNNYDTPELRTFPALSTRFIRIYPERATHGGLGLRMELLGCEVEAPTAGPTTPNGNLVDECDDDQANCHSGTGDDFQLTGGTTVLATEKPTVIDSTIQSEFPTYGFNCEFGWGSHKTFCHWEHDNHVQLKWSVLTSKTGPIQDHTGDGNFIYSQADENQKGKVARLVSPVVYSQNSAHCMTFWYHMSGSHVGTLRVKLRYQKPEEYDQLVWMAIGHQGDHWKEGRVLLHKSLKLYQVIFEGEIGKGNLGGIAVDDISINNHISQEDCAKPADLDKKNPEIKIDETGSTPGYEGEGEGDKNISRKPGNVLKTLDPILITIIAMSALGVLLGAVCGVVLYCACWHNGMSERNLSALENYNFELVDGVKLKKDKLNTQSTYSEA
# MEKK2wt confirm – modulators of MEK5 binding to wildtype MEKK2, confirmation, biochemical, single concentration, multiplex bead flow cytometry; shares compounds with MEKK3 PB1 HTS; Alexa488-MEK5 binding to MEKK2 WT; actives lie on both sides; binding response (% of control), % at 10 µM; 5,900 tested, 2.4% active; in the data active means binding response below about 16% or above about 210%; inactive means in between
# MEKK2mut confirm – mutant MEKK2 PB1-MEK5 binding signal retest – biochemical, single concentration, multiplex bead flow cytometry, confirmation | shares compounds with MEKK3 PB1 HTS | AID 1893, 2009 | Alexa488-MEK5 binding to MEKK2 mutant | 5,900 tested, 2% active | percent response, % at 10 µM; in the data active means percent response mostly above about 71%, no sharp cut-off; inactive means mostly below about 38%;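 further: higher means compound restores mutant binding toward wildtype level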
# MEKK3-MEK5 inh – MEKK3 wild-type PB1 binding to MEK5, inhibitors, confirmation, biochemical, bead multiplex flow cytometry, single concentration, wildtype | Alexa488-MEK5 binding to MEKK3; active compounds read low | binding response (% of control), % at 10 µM | 5,900 tested, 1.8% active | shares compounds with MEKK3 PB1 HTS;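 active means binding response below 72% of control, or above a set upper limit, though filed actives all read lower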;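 further: 100% = DMSO only wells and 0% = binding blocked by excess unlabeled MEK5; lower values mean stronger disruption of MEK5 binding to MEKK3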
# The depositor's hits bear a star; . = no result given; [ ] = another dose, or the depositor's remark.
SMILES,MEKK2 WT-MEK5,SKN-1 inh,MEKK3 PB1 HTS,MEKK2mut PB1 HTS,NRP1-CendR mod,MEKK2wt confirm,MEKK2mut confirm,MEKK3-MEK5 inh
CC(C)CNc1nc(N)c([N+](=O)[O-])c(NCC2CCCO2)n1 (stereo not drawn),94.0,5.9,95.0,-3.0,-3.6,.,.,.
C[C@H](CO)N1C[C@H](C)[C@@H](CN(C)C(=O)Nc2ccc(C(F)(F)F)cc2)Oc2ccc(NC(=O)Cn3cnnn3)cc2C1=O,.,-6.9,.,.,15.6,.,.,.
COCCNS(=O)(=O)c1ccc2c3c(cccc13)C(=O)N2C,104.0,8.5,105.0,3.0,-19.1,.,.,.
COc1ccc(C2=NN(S(C)(=O)=O)C(c3ccc4nccnc4c3)C2)cc1 (stereo not drawn),.,12.2,1.0*[inhibitor],-3.0,-44.4,98.0,1.0,99.0
CC(=O)/C(=N\Nc1cccc(Cl)c1)Sc1cccc2cccnc12,89.0,8.1,88.0,-3.0,-7.5,.,.,.
COC(=O)NCC(c1cccnc1)N1CCOCC1 (stereo not drawn),100.0,-7.4,107.0,0.0,-0.7,.,.,.
COc1ccc(NC(=O)N(C)C[C@H]2OCc3cn(nn3)CCCC(=O)N([C@@H](C)CO)C[C@@H]2C)cc1,.,-18.1,.,.,-5.7,.,.,.
CN1CCN(Cc2nc3ccccc3c(=O)n2Cc2nc(-c3ccc4ccccc4c3)cs2)CC1,195.0*,6.7,108.0,51.0*,2.0,153.0,25.0,104.0
Nc1ccc(C(=O)OCC(=O)N2CCN(C(=O)c3ccco3)CC2)cc1[N+](=O)[O-],105.0,-3.5,134.0*,0.0,-3.1,105.0,8.0,107.0
COc1ccc(-n2cc(-c3ccccc3)[nH]c2=S)cc1,105.0,-0.5,130.0*,1.0,0.5,101.0,2.0,101.0
COC(=O)CCCC1=CC2=C(c3ccccc3)C(=O)C(C)(OC(=O)C3CCCC3)C(=O)C2=CN1c1ccccc1 (stereo not drawn),154.0*,1.9,128.0*,1.0,-9.0,87.0,-5.0,94.0
COc1ccc(CC(=O)N2CCCC(CNC(=O)c3ccccc3Cl)C2)cc1 (stereo not drawn),54.0,1.4,47.0*[inhibitor],-35.0,1.8,106.0,9.0,107.0
O=C(c1nn(-c2ccccc2)c(=O)c2ccccc12)N1CCN(c2ccccn2)CC1,78.0,2.7,66.0*[inhibitor],-5.0,-5.5,102.0,1.0,99.0
N/C(=N\N=C/c1ccc(F)cc1)N/N=C\c1ccc(F)cc1,159.0*,51.2*,110.0,31.0*,7.9,162.0,38.0,108.0
O=C(Nc1ccc(Cl)c(Cl)c1)c1ccc(Cl)c(Cl)c1,162.0*,4.1,97.0,56.0*,-2.9,142.0,16.0,105.0
CC(C)(C)OC(=O)N1CCC(NC(=O)c2nc[nH]c2C(=O)NC2CCN(C(=O)OC(C)(C)C)CC2)CC1,.,-0.4,.,.,-3.9,.,.,.
CN(C)C(=O)N1CCC(C(=O)NCc2ccc(F)cc2)CC1,101.0,-29.7,98.0,4.0,-3.2,.,.,.
CCCCOP(=O)(OCCCC)C(Nc1ccccc1)c1ccc2c(c1)OCO2 (stereo not drawn),113.0,8.0,144.0*,1.0,-4.8,99.0,0.0,102.0
CC(C)c1ccc(S(=O)(=O)/N=C2\C=C(NS(=O)(=O)c3ccccc3)C(=O)c3ccccc32)cc1,105.0,14.3,104.0,-6.0,30.6*,.,.,.
COc1ccccc1NCC(O)Cn1c2ccccc2c2ccccc21 (stereo not drawn),99.0,5.1,99.0,-2.0,4.1,.,.,.

# Bioassay records as filed in PubChem BioAssay.
